This passage reports Potency results from PubChem BioAssay (NCATS).

Experiment [1] concerns the target Cytochrome P450 1A2 (Homo sapiens) (UniProt P05177). Kind of experiment: p450-cyp1a2 (AID 410; calls by dose curve; note: potency is the fitted concentration of half-maximal effect). The gist of the method: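 Inhibition was calculated relative to 57 uM furafylline (full inhibition). The reaction used human CYP1A2 at 20nM with Luciferin-ME at its Km, 100uM, driven by an NADPH-regenerating system for 60 min at room temperature.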
Experiment [2] has as its target Glucocorticoid receptor (Homo sapiens) (UniProt P04150). Kind of experiment: GR-GFP Redistribution (AID 450;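 active = compounds whose dose series gives a full or clear partial fitted curve of increased nuclear translocation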; note: potency is the fitted concentration of half-maximal effect). Particulars: U2OS GR-GFP nuclear translocation, laser cytometry, 2 h.
The target is the same in experiment [3]. Kind of experiment: GR-EFC Redistribution (AID 451; calls by dose curve; note: potency is the fitted concentration of half-maximal effect). As to conditions: CHO-K1 GR-EFC translocation, beta-gal luminescence, 2 h. The gist of the method:
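CHO-K1 cells stably expressing nuclear-localized β-gal enzyme acceptor and GR fused C-terminally to the enzyme donor fragment; ligand-driven nuclear translocation restores β-gal by complementation. Compounds titrated up to 46 uM final, 2 h at 37 °C; luminescence read.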

The target of experiment [4] is 3',5'-cyclic-AMP phosphodiesterase 4B (Homo sapiens) (UniProt Q07343). Kind of experiment: qHTS Assay for Inhibitors of PDE-IV (AID 607; active = well fitted activation curve with a large enough effect in the main read-out, with a control signal flat, not every such curve was filed as active). The gist of the method: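 HEK293 ACTOne cells with CNG channel (1000/well), endogenous PDE4; membrane potential dye, compounds up to 22.9 uM final. Fluorescence Ex 535/Em 590; RO 20-1724 (100 uM final) as reference.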
Sequence of 3',5'-cyclic-AMP phosphodiesterase 4B (Homo sapiens) (Q07343 whole entry, looked up): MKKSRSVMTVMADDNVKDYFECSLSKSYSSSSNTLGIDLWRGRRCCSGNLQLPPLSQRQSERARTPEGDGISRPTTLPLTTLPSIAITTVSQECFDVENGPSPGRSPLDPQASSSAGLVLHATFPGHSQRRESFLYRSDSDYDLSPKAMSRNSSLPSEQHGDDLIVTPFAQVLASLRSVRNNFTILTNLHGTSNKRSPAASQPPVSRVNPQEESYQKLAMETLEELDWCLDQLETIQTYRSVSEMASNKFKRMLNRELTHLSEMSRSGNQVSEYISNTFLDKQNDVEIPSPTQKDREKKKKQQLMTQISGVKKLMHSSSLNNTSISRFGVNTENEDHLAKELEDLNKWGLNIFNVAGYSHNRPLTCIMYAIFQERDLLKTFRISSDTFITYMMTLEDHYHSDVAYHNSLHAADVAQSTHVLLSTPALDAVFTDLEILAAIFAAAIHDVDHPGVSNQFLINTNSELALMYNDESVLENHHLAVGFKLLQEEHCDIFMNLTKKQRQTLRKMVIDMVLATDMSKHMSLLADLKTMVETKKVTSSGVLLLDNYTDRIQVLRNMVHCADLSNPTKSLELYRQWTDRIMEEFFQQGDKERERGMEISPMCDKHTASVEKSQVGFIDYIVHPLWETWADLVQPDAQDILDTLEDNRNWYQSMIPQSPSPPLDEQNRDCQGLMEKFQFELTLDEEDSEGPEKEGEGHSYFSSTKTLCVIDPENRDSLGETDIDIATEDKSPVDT
The target in experiment [5] is Cytochrome P450 2C9 (Homo sapiens) (UniProt P11712). Briefly: qHTS Assay for Inhibitors and Substrates of Cytochrome P450 2C9 (AID 883). Note: nearly all actives have a fitted effect of over 60% in size. The gist of the method: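 A luminogenic readout tracked human CYP2C9 (10nM) converting deoxyluciferin (100uM, at KM) in 25mM KPO4 during 60 min at 37C with regenerated NADPH. Values normalized to 57uM sulphaphenazole as complete inhibition.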

Experiment [6] has as its target Cytochrome P450 3A4 (Homo sapiens) (UniProt P08684). Kind of experiment: qHTS Assay for Activators of Cytochrome P450 3A4 (AID 885). Note: nearly all actives have a fitted effect of over 65% in size. In outline: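 Human CYP3A4 (20 nM) with Luciferin-PPXE at 25 uM (its KM) in 200 mM KPO4; 10 min compound preincubation, then NADPH regeneration and 60 min reaction at RT. Luciferin read by luminescence; normalized to 57 uM ketoconazole full inhibition.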
On the technique in general: Quantitative high-throughput screening tests each substance at several concentrations.

In experiment [7] the target is Ubiquitin carboxyl-terminal hydrolase 1 (Homo sapiens) (UniProt O94782). Briefly: Inhibitors of USP1/UAF1: Pilot qHTS (AID 504865). Note: nearly all actives have a fitted effect of over 35% in size. Note: potency is the fitted concentration of half-maximal effect. The gist of the method:
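Kinetic fluorescence assay: 1nM USP1/UAF1, 15 min compound preincubation, then 150nM Ub-Rho; 480/540 nm.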

The target in experiment [8] is DNA dC->dU-editing enzyme APOBEC-3G (Homo sapiens) (UniProt Q9HC16). Briefly: qHTS for inhibitors of Vif-A3G interactions: Validation (AID 588379). The gist of the method: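 HeLa cells stably expressing Vif and A3G-eYFP, 700 cells/well, incubated overnight at 37 deg C, then exposed to compound overnight at 37 deg C. Inhibition of Vif-mediated degradation read as increased yellow fluorescence (Ex 488/Em 500-530) by laser-scanning cytometry.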
Sequence of DNA dC->dU-editing enzyme APOBEC-3G (Homo sapiens) (Q9HC16 whole entry, looked up): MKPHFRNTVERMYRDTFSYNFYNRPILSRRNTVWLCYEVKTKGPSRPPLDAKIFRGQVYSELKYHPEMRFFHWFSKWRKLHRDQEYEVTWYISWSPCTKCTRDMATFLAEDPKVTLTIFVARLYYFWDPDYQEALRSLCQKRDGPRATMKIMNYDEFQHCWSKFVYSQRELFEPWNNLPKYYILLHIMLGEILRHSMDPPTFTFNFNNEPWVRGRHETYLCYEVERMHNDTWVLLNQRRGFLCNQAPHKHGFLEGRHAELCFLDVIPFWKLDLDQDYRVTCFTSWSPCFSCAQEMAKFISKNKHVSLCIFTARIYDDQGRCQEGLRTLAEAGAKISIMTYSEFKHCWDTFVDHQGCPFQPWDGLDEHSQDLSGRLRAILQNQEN

In experiment [9] the test system is Zika virus NS2B-NS3 protease. Kind of experiment: Primary screen GU AMC qHTS for Zika virus inhibitors (AID 1347154). Note: nearly all actives have a fitted effect of over 70% in size. In outline: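 Unlinked Zika NS2B hydrophilic domain/NS3 protease domain noncovalent complex (25 nM final) in 10 mM Tris-HCl pH 8.0, 0.01% Tween 20, with AMC peptide substrate. Fluorescence (ex 340, em 450 nm) change over 15 min, room temperature; percent inhibition fitted to 4-parameter Hill equation.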

Experiment [10] deals with Cytochrome P450 2D6 (Homo sapiens) (UniProt P10635). Kind of experiment: qHTS Assay for Inhibitors and Substrates of Cytochrome P450 2D6 (AID 891). Note: potency is the fitted concentration of half-maximal effect; nearly all actives have a fitted effect of over 60% in size. In outline:
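Human CYP2D6 (5 nM) with 30 uM Luciferin-ME EGE (at Km) in 100 mM KPO4, compound preincubated 10 min, then NADPH regeneration system for 60 min at room temperature. Luciferin read by luminescence; normalized to 1.43 uM quinidine.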

Experiment [11] deals with Mitogen-activated protein kinase 10 (Mus musculus) (UniProt Q61831). Briefly: JNK3 AlphaScreen Assay (AID 530; active = well fitted curve in either direction with a large enough effect, not every such curve was filed as active;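 note: kinase came from lysate of stimulated human HepG2 cells; signal reports phosphorylation of biotinylated GST-cJun 1-79 at Ser73 with 10 µM ATP; series mostly up to about 57 µM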). In outline:
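JNK3 came from HepG2 lysates pre-activated with IL-1beta and TNF-alpha and phosphorylated biotinylated GST-cJun (1-79) at 10 uM ATP, pH 7.6, room temperature. Compounds were titrated. AlphaScreen signal used anti-phospho-cJun (Ser73) antibody.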
A general note: Bead proximity is the source of the signal in Alpha formats.

Experiment [12] has as its target Cytochrome P450 2C19 (Homo sapiens) (UniProt P33261). Kind of experiment: qHTS Assay for Inhibitors and Substrates of Cytochrome P450 2C19 (AID 899). Note: potency is the fitted concentration of half-maximal effect; nearly all actives have a fitted effect of over 60% in size. In outline: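 NADPH-dependent conversion of Luciferin-H EGE (10uM, at KM) by 5nM enzyme in 50mM KPO4, 60 min at 37C following 10 min compound preincubation. Stopped with luciferin detection buffer; luminescence read after 20 min.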

Values without a mark were called inactive. Records with an inconclusive call do not appear. Active and inactive are the calls of the source. Unless noted, calls come from the whole dose curve; as a rule, active = well fitted curve in the direction sought with a large enough effect; inconclusive = small, poorly fitted or top-dose-only effect, or another doubt; inactive = no such curve, though single readings can be large; an effect the other way counts as inactive or inconclusive.

Sequence of Cytochrome P450 1A2 (Homo sapiens) (P05177 whole entry, looked up): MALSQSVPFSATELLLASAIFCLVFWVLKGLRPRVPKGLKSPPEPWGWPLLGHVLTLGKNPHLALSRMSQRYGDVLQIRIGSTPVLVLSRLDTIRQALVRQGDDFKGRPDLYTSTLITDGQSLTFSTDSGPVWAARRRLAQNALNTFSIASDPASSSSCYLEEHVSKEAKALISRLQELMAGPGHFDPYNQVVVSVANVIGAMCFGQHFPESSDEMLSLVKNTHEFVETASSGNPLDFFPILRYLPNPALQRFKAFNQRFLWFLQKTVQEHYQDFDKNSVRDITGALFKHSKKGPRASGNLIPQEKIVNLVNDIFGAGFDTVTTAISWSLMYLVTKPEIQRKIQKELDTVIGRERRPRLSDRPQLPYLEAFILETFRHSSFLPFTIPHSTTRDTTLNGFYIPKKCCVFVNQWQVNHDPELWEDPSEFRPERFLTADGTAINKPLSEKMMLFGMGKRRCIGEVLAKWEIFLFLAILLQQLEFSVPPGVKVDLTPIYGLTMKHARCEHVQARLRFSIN
Sequence of Glucocorticoid receptor (Homo sapiens) (P04150 whole entry, looked up): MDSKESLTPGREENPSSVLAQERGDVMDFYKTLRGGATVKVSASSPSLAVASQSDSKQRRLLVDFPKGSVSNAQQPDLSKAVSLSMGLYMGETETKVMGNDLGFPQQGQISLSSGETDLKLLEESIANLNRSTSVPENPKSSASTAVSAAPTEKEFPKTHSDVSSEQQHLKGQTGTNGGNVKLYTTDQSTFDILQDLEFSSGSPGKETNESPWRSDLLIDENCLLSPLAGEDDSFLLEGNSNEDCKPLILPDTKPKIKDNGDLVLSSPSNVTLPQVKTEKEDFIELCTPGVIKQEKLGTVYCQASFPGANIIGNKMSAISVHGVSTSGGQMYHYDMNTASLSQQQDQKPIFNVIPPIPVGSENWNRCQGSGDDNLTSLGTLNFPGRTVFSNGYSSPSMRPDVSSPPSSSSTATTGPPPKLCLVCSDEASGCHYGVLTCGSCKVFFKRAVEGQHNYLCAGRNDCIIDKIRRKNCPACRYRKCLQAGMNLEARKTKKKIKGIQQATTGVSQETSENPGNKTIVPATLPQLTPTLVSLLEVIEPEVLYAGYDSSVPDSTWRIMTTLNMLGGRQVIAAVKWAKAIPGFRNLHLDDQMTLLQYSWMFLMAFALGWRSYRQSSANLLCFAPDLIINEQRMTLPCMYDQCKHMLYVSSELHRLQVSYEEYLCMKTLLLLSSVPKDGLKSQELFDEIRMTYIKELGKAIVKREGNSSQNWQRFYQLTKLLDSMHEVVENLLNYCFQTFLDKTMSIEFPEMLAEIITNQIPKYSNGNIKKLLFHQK
Sequence of Ubiquitin carboxyl-terminal hydrolase 1 (Homo sapiens) (O94782 whole entry, looked up): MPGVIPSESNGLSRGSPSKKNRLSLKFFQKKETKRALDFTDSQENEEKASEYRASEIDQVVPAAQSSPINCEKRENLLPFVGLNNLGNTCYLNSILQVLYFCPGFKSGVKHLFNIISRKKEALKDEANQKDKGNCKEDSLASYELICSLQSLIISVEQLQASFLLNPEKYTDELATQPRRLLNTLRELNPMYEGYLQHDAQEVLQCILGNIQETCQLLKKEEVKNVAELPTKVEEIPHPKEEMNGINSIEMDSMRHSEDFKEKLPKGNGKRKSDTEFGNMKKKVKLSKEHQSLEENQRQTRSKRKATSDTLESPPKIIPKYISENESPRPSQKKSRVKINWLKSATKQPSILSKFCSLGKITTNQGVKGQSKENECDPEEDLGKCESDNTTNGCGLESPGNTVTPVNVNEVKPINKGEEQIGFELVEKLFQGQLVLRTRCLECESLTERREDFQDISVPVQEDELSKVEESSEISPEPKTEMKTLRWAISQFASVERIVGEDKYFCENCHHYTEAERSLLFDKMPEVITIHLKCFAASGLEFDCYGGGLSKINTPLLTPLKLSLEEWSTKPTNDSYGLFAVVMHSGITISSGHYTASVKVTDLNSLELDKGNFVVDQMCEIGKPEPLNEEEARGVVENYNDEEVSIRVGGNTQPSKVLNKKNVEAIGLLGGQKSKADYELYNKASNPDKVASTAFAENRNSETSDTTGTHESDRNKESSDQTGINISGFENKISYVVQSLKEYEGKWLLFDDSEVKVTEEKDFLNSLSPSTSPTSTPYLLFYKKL
Sequence of Cytochrome P450 3A4 (Homo sapiens) (P08684 whole entry, looked up): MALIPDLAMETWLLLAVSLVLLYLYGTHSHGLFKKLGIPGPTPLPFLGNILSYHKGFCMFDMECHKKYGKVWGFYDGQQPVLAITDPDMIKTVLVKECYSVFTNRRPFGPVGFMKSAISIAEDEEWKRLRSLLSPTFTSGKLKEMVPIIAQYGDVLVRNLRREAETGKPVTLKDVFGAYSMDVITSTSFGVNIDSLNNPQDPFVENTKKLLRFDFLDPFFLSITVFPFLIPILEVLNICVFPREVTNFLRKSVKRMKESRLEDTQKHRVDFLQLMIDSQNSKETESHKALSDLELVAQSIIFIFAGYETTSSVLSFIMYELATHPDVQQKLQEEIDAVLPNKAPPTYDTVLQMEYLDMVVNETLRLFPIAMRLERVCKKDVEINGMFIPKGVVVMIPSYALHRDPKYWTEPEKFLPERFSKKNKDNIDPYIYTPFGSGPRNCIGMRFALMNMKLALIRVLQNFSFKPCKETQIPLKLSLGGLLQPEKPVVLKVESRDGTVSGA
Sequence of Cytochrome P450 2D6 (Homo sapiens) (P10635 whole entry, looked up): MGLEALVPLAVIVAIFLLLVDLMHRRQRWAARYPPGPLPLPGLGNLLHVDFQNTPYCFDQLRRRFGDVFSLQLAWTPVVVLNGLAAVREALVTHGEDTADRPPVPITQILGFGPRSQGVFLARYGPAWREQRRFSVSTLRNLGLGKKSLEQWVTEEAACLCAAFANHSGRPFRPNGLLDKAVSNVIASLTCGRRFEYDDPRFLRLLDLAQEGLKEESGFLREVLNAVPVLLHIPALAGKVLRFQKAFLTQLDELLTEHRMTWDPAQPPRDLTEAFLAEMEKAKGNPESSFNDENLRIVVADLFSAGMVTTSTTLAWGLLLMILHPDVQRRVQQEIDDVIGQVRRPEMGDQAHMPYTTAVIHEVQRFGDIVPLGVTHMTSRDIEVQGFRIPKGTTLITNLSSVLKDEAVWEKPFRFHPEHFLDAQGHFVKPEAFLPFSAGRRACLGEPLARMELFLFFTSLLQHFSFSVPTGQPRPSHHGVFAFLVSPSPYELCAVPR
Sequence of Cytochrome P450 2C19 (Homo sapiens) (P33261 whole entry, looked up): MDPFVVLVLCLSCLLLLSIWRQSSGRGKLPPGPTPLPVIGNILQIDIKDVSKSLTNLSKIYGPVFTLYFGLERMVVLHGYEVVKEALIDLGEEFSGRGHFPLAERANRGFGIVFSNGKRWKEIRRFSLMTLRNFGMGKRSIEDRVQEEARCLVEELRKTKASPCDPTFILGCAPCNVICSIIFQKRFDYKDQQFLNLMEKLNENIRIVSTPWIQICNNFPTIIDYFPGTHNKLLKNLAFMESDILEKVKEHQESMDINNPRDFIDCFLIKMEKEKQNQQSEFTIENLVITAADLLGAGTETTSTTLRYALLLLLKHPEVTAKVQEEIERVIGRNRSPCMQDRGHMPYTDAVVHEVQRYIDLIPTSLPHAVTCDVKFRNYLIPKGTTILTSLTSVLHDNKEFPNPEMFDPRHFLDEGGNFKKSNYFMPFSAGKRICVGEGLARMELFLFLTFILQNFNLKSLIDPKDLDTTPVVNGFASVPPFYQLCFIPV

As to `COc1ccccc1N1CCN(C[C@@H]2CN3C(=O)N(C)c4ccccc4C3=N2)CC1`, the Potency in experiment [1] was 31.6 µM (active); in experiment [2] it was above 46 µM; in experiment [3], above 46 µM. Moreover, the Potency result in experiment [4], in [5], in [6], in experiment [7], in experiment [8] and in experiment [9] was “inactive” in each case.

Take `O=C1CC2(CCCC2)CC(=O)N1CCCCNC[C@H]1COc2ccccc2O1`: the Potency in experiment [2] is above 46 µM; in experiment [3], above 46 µM; in experiment [10], 5.01 µM (active). Further, the Potency entry in experiment [6], in experiment [7], in [8] and in [9] was “inactive” each time.

In the case of `CCCCCCCCCCCCCCCC(=O)C(F)(F)F`, the Potency was 31.6 µM (active) in [1] and above 46 µM in experiment [3]. Moreover, the Potency entry in experiment [11], in experiment [4], in experiment [8] and in experiment [9] was “inactive” in each case.

In the case of `C[C@@]12CC[C@@H]3c4ccc(O)cc4C[C@H](CCCCCCCCCS(=O)CCCC(F)(F)C(F)(F)F)[C@H]3[C@@H]1CC[C@@H]2O` (some centres not stated), the Potency in [2] and in experiment [3] was above 46 µM each time. The Potency entry in experiment [11], in experiment [4], in [8] and in [9] was “inactive” throughout.

`O=C(O)COc1cccc(-c2ocnc2-c2nc(-c3ccccc3)c(-c3ccccc3)o2)c1`: the Potency in experiment [2] is above 46 µM; in [3] it was above 46 µM; in experiment [7] it was 39.8 µM (active). Further, the Potency entry in [4], in [8] and in experiment [9] was “inactive” in each case.

For `N=C(C[C@@H](O)COc1ccccc1-c1ccccc1)N1CCCCC1`, the Potency in [2] and in experiment [3] was above 46 µM throughout. Also, the Potency result in experiment [11], in experiment [7], in experiment [8] and in [9] was “inactive” each time.

With `Cc1c(C(=O)NN2CCCCC2)nn(-c2ccc(Cl)cc2Cl)c1-c1ccc(I)cc1`, the Potency entry in experiment [7], in experiment [8] and in [9] was “inactive” throughout.

As to `CCc1cc2c(c(CC)n1)CCC(=O)N2Cc1ccc(-c2ccccc2-c2nn[nH]n2)cc1`, the Potency result in experiment [1], in experiment [11], in [6], in [8] and in experiment [9] was “inactive” throughout. Further, the Potency in [2] is above 46 µM; in [3] it was above 46 µM; in [12], 5.01 µM (active).

Take `Cc1ccc(S(=O)(=O)NCc2ccccc2)cc1`: the Potency in [1] was 0.501 µM (active); in experiment [2], above 46 µM; in experiment [3], above 46 µM. The Potency result in experiment [4], in experiment [6], in experiment [8] and in [9] was “inactive” each time.

For `OCCNCCCOc1cccc(Cl)c1Cl`, the Potency in experiment [2] is above 46 µM; in experiment [3], above 46 µM; in experiment [10] it was 0.158 µM (active); in [12], 3.98 µM (active). The Potency entry in [11], in experiment [6], in [7], in experiment [8] and in experiment [9] was “inactive” each time.
